Several values for one entry are separate records, joined by “and”; a condition that tells them apart may be missing. Identical values can stand only once. The whole screen tested about 430,000 compounds, of which about 2,600 (0.6%) were called active. No stated cut-off is given here; in the data, active means inhibition mostly above about 37% (no sharp cut-off); inactive means mostly below about 20%. For the sample, actives were picked, then their nearest neighbours and some compounds at random.
system: PriA–SSB C-terminal tail interaction (Klebsiella pneumoniae); experiment: inhibitors of Klebsiella pneumoniae PriA binding to SSB C-terminal tail, primary screen, biochemical, AlphaScreen (AID 1272365); conditions: AlphaScreen SSBct-PriA binding, biotinylated peptide; at 33 µM, stronger effect = higher value;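 further: plate controls were negative control peptide for no effect and reference peptide for full effect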

| Structure (SMILES) | inhibition |
| --- | --- |
| O=C(CSc1ccc(-c2cccnc2)nn1)NCCc1ccccc1 | -2% (inactive) |
| Oc1ccc(C=NNC(=S)Nc2cccnc2)c(O)c1O | 100% (active) |
| NCc1n[nH]c(=O)c2ccccc12 | -2% (inactive) and -4% (inactive) |
| O=C(Oc1ccc(C(=S)N2CCOCC2)cc1)c1ccc(F)cc1 | -4.78% (inactive) |
| CCSc1ccc(C(=O)Nc2sc(-c3ccccc3)cc2C(N)=O)cc1 | -22% (inactive) |
| CCOc1ccc(NC(=O)CCS(=O)(=O)c2cccc3nsnc23)cc1 | -12% (inactive) |
| CC(CCC(C)C)=NNc1ccc(S(N)(=O)=O)cc1[N+](=O)[O-] | 42.4% (active) |
| COC(=O)c1ccc(C=NN2C(C)CCCC2C)cc1 (centres undefined) | 14.5% (inactive) |
| COc1ccc(N2CCN(C(=S)Nc3ccc(C(C)=O)cc3)CC2)cc1 | 5% (inactive) |
| O=C(NCCc1ccccc1)NCCC(O)c1ccccc1 (centres undefined) | -6% (inactive) |
| CCOc1cc(C=NNC(=O)c2cccc(S(=O)(=O)N3CCOCC3)c2)ccc1OCC(=O)N(C)C | -12.5% (inactive) |
| OCc1cccc2cccnc12 | 41.4% (inactive) |
| COC(=O)N1CCc2c(sc(NC(=O)c3cccc(N4C(=O)CCC4=O)c3)c2C#N)C1 | -11% (inactive) |
| CS(=O)(=O)c1ccccc1C(=O)N1CCN(c2ccccc2)CC1 | 0% (inactive) |
| CC1Oc2ccccc2OC1C(=O)N1CCN(c2nc3c(S(C)(=O)=O)cccc3s2)CC1 (centres undefined) | -4% (inactive) |
| O=C(COc1ccc(Cl)cc1Cl)Nc1nnc(C2CCCO2)o1 (centres undefined) | 63% (active) |
| COC(=O)c1sccc1S(=O)(=O)NCc1ccc(C(=O)c2ccco2)s1 | -24% (inactive) |
| CCCN1C(=O)C(C)(C)COc2ccc(N)cc21 | 32% (inactive) |
| CS(=O)(=O)N1CCCC(C(=O)Nc2nc(-c3nc4ccccc4s3)cs2)C1 (centres undefined) | -20% (inactive) |
| Cc1ccc2cccc(C(=O)N3CC(S(=O)(=O)Cc4ccco4)C3)c2n1 | -1% (inactive) |
| O=C(NCC#CCOc1ccc2c(c1)OCO2)Nc1ccccc1C(F)(F)F | -21% (inactive) |
| Cc1nc(-c2cccs2)sc1CNC(=O)c1ccc(=O)[nH]c1 | 5% (inactive) |
| COc1ccc(N2CCN(c3ccc([N+](=O)[O-])nc3)CC2)cc1 | 3.99% (inactive) |
| COc1ccc(C=Nc2cccc3ncccc23)cc1 | 86.5% (active) |

| Structure (SMILES) | inhibition |
| --- | --- |
| O=C1/C(=C/c2cccs2)Oc2c1ccc1c2CN(Cc2ccccn2)CO1 | 101% (active) |
| COc1cc(NS(=O)(=O)CCc2ccccc2)ccc1N1CCCC1=O | -16% (inactive) |
| O=C(NNC(=S)Nc1ccccc1)c1cccc(S(=O)(=O)N2CCOCC2)c1 | -5.79% (inactive) |
| O=C(Nc1nccs1)C1CCCN1S(=O)(=O)c1cccc2cccnc12 (centres undefined) | -2.31% (inactive) |
| N#C/C(=C\N1CCC(C(N)=O)CC1)C(=O)NCCc1ccccc1 | -13% (inactive) |
| Cc1c(NC(=O)CSc2cccc3cccnc23)c(=O)n(-c2ccccc2)n1C | 96% (active) |
| O=C(c1ccccc1)c1sc(NC(=O)c2cc(-c3ccccc3)nc3ccccc23)nc1-c1ccccc1 | 10% (inactive) |
| NC(=NOC(=O)c1ccc(=O)n(Cc2ccccc2)c1)c1ccccn1 | 3.95% (inactive) |
| O=C1CCC(C(=O)Nc2nc(CC(=O)N3CCN(c4ccccn4)CC3)cs2)N1 (centres undefined) | 8% (inactive) |
| O=C(Nc1ccccc1)N1CCC(c2nnc(C3CC3)s2)CC1 | -7% (inactive) |
| COCCCNC(=O)C(=O)Nc1ccc(Cl)cn1 | -18% (inactive) |
| COc1ccc(OC)c(NC(=S)NCc2ccc3c(c2)cc(C)n3C)c1 | 81.2% (active) |
| COc1ccc(-c2cnc(SCC(=O)Nc3nccs3)n2-c2cccc(Cl)c2)cc1 | -6% (inactive) |
| COc1ccc(-c2nnc(NC(=O)c3ccc(SC)cc3)o2)cc1 | -3% (inactive) |
| O=C(NCCCn1ncccc1=O)c1cccc(C(F)(F)F)c1 | -10% (inactive) |
| CS(=O)(=O)N1CCCC1C(=O)Nc1nc2c(F)cc(F)cc2s1 (centres undefined) | 5% (inactive) |
| O=C(C[C@@H]1C/C=C/CC[C@H](Cc2ccc(F)cc2)C(=O)OC[C@@H](Cc2ccccc2)NC1=O)NCCO | -9.28% (inactive) |
| Cc1cc(NC(=O)C(C)(C)CCl)n(-c2ncnc3c2cnn3-c2cccc(C)c2C)n1 | 11% (inactive) |
| Cc1cc(SCC(=O)N2CCCc3ccccc32)n2ncc(-c3ccccc3)c2n1 | -7% (inactive) |
| CCOC(=O)c1c(NC(=O)CSc2nnc(Cc3csc(N)n3)n2C)sc(C)c1C | -7% (inactive) and 53.5% (active) |
| O=C(COc1ccccc1F)NNC(=O)c1ccc(N2CCCCC2)c([N+](=O)[O-])c1 | 13.6% (inactive) |
| COc1ccc(Br)c(C(=O)NCCCc2cnoc2)c1 | 4% (inactive) |
| COc1ccc(/C=N\N=C2\NC(=O)C(CC(=O)NC(N)=O)S2)c(C(=O)O)c1OC (centres undefined) | -10% (inactive) |
| Cc1cc(=O)[nH]c(-n2nc(C)c(CCC(=O)Nc3ccc(Cl)cc3)c2C)n1 | -4% (inactive) |

| Structure (SMILES) | inhibition |
| --- | --- |
| c1ccc(-c2nc(-c3cnccn3)n[nH]2)nc1 | 125% (active) |
| Cc1cc(C)n(-c2nc(O)cc(=O)[nH]2)n1 | 5.59% (inactive) |
| O=C(Cn1nc(-c2ccc(F)cc2)c2sc(N3CCCC3)nc2c1=O)NCc1ccccc1Cl | -4% (inactive) |
| O=C(Nc1ccc2c(c1)OCO2)c1ccc2nccnc2c1 | -19% (inactive) |
| CCOC(=O)CSc1ncc(-c2ccc(OC)cc2)n1-c1ccccc1C | 53% (active) |
| O=C1c2ccccc2C(=O)c2c1cccc2N1CCN(Cc2ccccc2)CC1 | 50.5% (inactive) |
| Cc1cc(-c2nnc(NC(=O)C(c3ccccc3)c3ccccc3)o2)nn1C | 85% (active) |
| CCN(CC)c1ccc(C=NNC(=O)c2c[nH]c3ccccc23)cc1 | 16.7% (inactive) |
| O=C(c1ccc(S(=O)(=O)NCc2cccnc2)o1)N1CCC(Cc2ccccc2)CC1 | 5% (inactive) |
| COc1cccc2sc(N(CCCN(C)C)C(=O)c3ccc(F)cc3)nc12 | -18% (inactive) |
| O=C(c1ccc(Br)o1)N1CCC(CSc2ccccn2)CC1 | 7% (inactive) |
| O=C(Nc1nc(-c2ccccn2)cs1)c1ccc(-c2ccccc2)cc1 | -19% (inactive) |
| Cc1cc(NC(=O)CSc2nnc(C)c3cnn(-c4ccc(F)cc4)c23)no1 | -7% (inactive) and -11% (inactive) |
| CN1CCC(=O)N([C@H](CO)Cc2ccccc2)CC1 | -2.41% (inactive) |
| Cn1cc(C(=O)NCC2(c3ccsc3)CCCC2)nn1 | -24% (inactive) |
| Cc1ccc(NC(=O)C(=O)NCC(c2ccc(F)cc2)N2CCN(C)CC2)cc1Cl (centres undefined) | -4% (inactive) |
| COCCOCc1ccc(O)c2ncccc12 | 114% (active) |
| COc1ccc(CC(=O)NCC(c2ccsc2)N2CCc3ccccc3C2)cc1 (centres undefined) | -5% (inactive) |
| O=C(Nc1nc2c(s1)CN(Cc1ccccc1)CC2)c1cc(Cl)sc1Cl | 23% (inactive) |
| COc1cc(/C=C2\Oc3cc(OCC(=O)O)ccc3C2=O)cc(OC)c1OC | -2% (inactive) |
| CC(=O)Nc1ccc(OCC(O)CN(c2ccc(C)cc2)S(C)(=O)=O)cc1 (centres undefined) | -18% (inactive) |
| CCOC(=O)CNC(=O)NC1CC(=O)N(c2ccccc2)C1 (centres undefined) | 32% (inactive) |
| CC(C)C1Nc2ccccc2C(=O)N1CC(=O)Nc1nc(-c2ccccn2)cs1 (centres undefined) | 94.5% (active) |
| CN1CCCc2cc(CCNC(=O)C(=O)Nc3ccc4c(c3)OCCO4)ccc21 | -11% (inactive) |

| Structure (SMILES) | inhibition |
| --- | --- |
| COc1ccc(OC)c(Nc2nc(CC(=O)N3CCN(c4ncccn4)CC3)cs2)c1 | 19% (active) |
| Cc1c(CCOC(=O)C23CC4CC(CC(C)(C4)C2)C3)sc[n+]1Cc1ccc([N+](=O)[O-])cc1 | 39% (active) |
| O=C(NCCN1CCOC(c2ccccc2)C1)C1CC1 (centres undefined) | -7% (inactive) |
| CCn1cc(NC(=O)N2CCc3ccccc32)c2ccccc21 | 40% (active) |
| Cc1cc(NC(=O)c2ccccc2Cl)n(-c2nc3c(cnn3-c3cccc(C)c3C)c(=O)[nH]2)n1 | 53% (active) |
| Cc1c(C(=O)O)cccc1-c1ccc(C=NNc2ccc(Br)cc2)o1 | 0.6% (inactive) |
| COc1ccc(OC)c(NC(=O)c2ccc(S(=O)(=O)NC3CC3)cc2)c1 | 16% (inactive) |
| Cc1ccc(Cn2cc(C(=O)NN)c(=O)c3ccc(F)cc32)cc1 | -0.06% (inactive) |
| O=S(=O)(c1ccccc1F)N1CCN(c2cnnc(N3CCCC3)c2)CC1 | 0% (inactive) |
| COc1cccc(CCNC(=O)C2CS(=O)(=O)CN2C(=O)c2ccccc2)c1 (centres undefined) | -9% (inactive) |
| Cc1ccc(-c2cc3c(=O)n(CC(=O)Nc4ccc5c(c4)OCO5)ncn3n2)cc1C | -17% (inactive) |
| N#CC1=C(N)Oc2c(ccc3cccnc23)C1c1ccncc1 (centres undefined) | 65.3% (active) |
| CON=Cc1ccc(N2CCOCC2)c([N+](=O)[O-])c1 | -5.72% (inactive) |
| O=C(c1ccccc1)c1ccccc1C(=O)N1CCC(Oc2ncccc2Cl)CC1 | 6% (inactive) |
| Cc1cc(-c2nnc(NC(=O)C(C)C)o2)nn1C | -2% (inactive) |
| Cc1oc(-c2ccc(Cl)cc2)cc1C(=O)Nc1ccc(S(N)(=O)=O)cc1 | -10% (inactive) |
| S=c1[nH]nc(COc2ccccc2)o1 | -8% (inactive) |
| CCCCOCCCn1c(NS(=O)(=O)c2ccccc2)c(S(=O)(=O)c2ccc(C)cc2)c2nc3ccccc3nc21 | 67.3% (active) |
| c1ccc(OCc2nc(-c3ccccn3)n[nH]2)cc1 | 104% (active) |
| COC[C@@](C)(O)CNS(=O)(=O)c1ccccc1OC | -2% (inactive) |
| Cc1c(S(=O)(=O)CCNC(=O)NCc2cccs2)c2ccccc2n1C | -1% (inactive) |
| Cc1ccc2nc(C(=O)O)cc(Nc3ccc(C)c(C)c3)c2c1 | -5% (inactive) |

— PubChem BioAssay AID1272365 (Small Molecule Screening Facility, UW Madison, 2020)
